The source of these data is PubChem BioAssay AID1030 (National Center for Advancing Translational Sciences (NCATS), 2008).

The campaign covered roughly 220,000 compounds. About 16,000 (7.3%) were called active. Another 25% or so got no clear call; they are omitted. The entries come from a sample that favours actives as a whole. Where a call stands in place of a potency, no number is given. Unmarked numbers belong to inactive results. Calls follow the shape of the dose curve; as a rule, active = well fitted inhibition curve with a large enough effect (not every such curve was filed as active); inconclusive = small, poorly fitted or top-dose-only effect, or another doubt; inactive = no such curve, though single readings can be large or run the other way.
Potency is read from the fitted curve at half-maximal effect.

Chain of Aldehyde dehydrogenase 1A1 (Homo sapiens) (P00352 whole entry, looked up): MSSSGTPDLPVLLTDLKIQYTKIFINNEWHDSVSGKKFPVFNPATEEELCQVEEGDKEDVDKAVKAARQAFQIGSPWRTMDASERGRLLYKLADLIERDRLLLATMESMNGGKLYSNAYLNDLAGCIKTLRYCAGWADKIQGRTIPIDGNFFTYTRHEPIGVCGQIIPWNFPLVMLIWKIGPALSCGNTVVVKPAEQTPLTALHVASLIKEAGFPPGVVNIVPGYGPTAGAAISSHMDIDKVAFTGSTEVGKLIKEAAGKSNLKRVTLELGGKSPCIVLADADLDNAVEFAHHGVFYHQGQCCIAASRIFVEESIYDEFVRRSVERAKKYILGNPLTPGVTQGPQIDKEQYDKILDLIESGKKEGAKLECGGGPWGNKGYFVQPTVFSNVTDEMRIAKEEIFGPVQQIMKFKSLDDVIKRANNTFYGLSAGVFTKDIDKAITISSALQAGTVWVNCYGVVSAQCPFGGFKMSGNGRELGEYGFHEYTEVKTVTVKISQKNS

The test concerns the target Aldehyde dehydrogenase 1A1 (Homo sapiens) (UniProt P00352). The test can be described thus: qHTS Assay for Inhibitors of Aldehyde Dehydrogenase 1 (ALDH1A1). The following applies: Purified ALDH1A1, NADH fluorescence, propionaldehyde substrate; series mostly up to 75.3 µM. For orientation: Quantitative high-throughput screening tests each substance at several concentrations.
Consider `CN1CCCN(C(=O)C2CCCCC2)CC1`, for which the Potency entry was “inactive”.
On the same count and under the same terms, to `Cc1nn(C(=O)c2ccoc2C)c(N)c1-c1ccccc1` belongs “inactive”; to `Cn1c(=O)c2c(nc(N/N=C/c3cccs3)n2Cc2ccc(Br)cc2)n(C)c1=O`, “inactive”; to `COc1ccc(CNC(=O)CCCn2nc(C)c([N+](=O)[O-])c2C)cc1`, 12.6 µM (active).
The same measure, in the same setting: to `Cc1ccc2nc(-c3ccncc3)cc(C(=O)Nc3ccc4c(c3)OCCO4)c2c1` belongs “inactive”.
The same measure, in the same setting: to `O=C(Nc1ccc(Sc2ccc(Br)cc2)cc1)c1ccco1` belongs “inactive”.
As for `CCCCc1ccc(NC(=S)NCCCN2CCOCC2)cc1`, the Potency result is “inactive”.
Still for that read-out and setting: to `O=C(CNS(=O)(=O)c1cccc(C(F)(F)F)c1)Nc1ccccc1F` belongs 31.6 µM (active); to `Cn1c(=N)n(CC(O)c2cccs2)c2ccccc21` (stereo not given), “inactive”.
With `CC1=C(/C=C/C(C)=C/C=C/C(C)=C/C=C/C=C(C)/C=C/C=C(C)/C=C/C(=O)[C@]2(C)C[C@@H](O)CC2(C)C)C(C)(C)C[C@H](O)C1`, the Potency result was “inactive”.
On the same count and under the same terms, to `CCOc1cc(C(=O)OCC(=O)Nc2cccc(C)c2)ccc1OCC(=O)N1CCOCC1` belongs “inactive”.
The same measure, in the same setting: the result for `CCn1c2ccccc2c2cc(NC(=S)N3CCOCC3)ccc21` reads “inactive”; that for `CSc1nc(-c2ccco2)nn1C(=O)CCc1ccccc1`, “inactive”; that for `S=C(NNC(=S)NC1CC2C=CC1C2)NC1CC2C=CC1C2` (stereo not given), 12.6 µM (active).
The same measure, in the same setting: to `O=C(CC1CCCCC1)NCc1ccc(F)cc1` belongs “inactive”.
As for `CSc1nc(N)c(C#N)c(-c2ccccc2Cl)c1C#N`, the Potency was 14.1 µM (active).
For `Cc1ccccc1CS(=O)(=O)CC1(O)CCN(C(=O)c2cccc(C(F)(F)F)c2)CC1`, the Potency entry was “inactive”.
On to `COCCn1c(C)cc(C(=O)CSc2nc3ccccc3c(=O)n2C(C)COC)c1C` (stereo not given), for which the Potency result is “inactive”.
Still for that read-out and setting: the result for `N#CCCN1CCN(S(=O)(=O)c2ccc(S(=O)(=O)NC3CC3)cc2)CC1` reads “inactive”; that for `O=C(Nn1cnc2ccccc2c1=O)c1ccc([N+](=O)[O-])cc1Cl`, “inactive”; that for `CCC(C)NC(=O)c1ccccc1NC(=O)c1ccccc1N(C)S(C)(=O)=O` (stereo not given), “inactive”.
The same measure, in the same setting: the result for `O=C(N/C(=C\c1ccc(F)cc1)C(=O)N1CCCCCC1)c1ccccc1` reads “inactive”; that for `O=C(N/N=C/c1ccc([N+](=O)[O-])cc1)C(=O)N1CCCC1`, “inactive”; that for `O=C(O)C[C@@H]1NC(=O)[C@H](Cc2ccccc2)NC1=O`, “inactive”.
Still for that read-out and setting: to `CCC(C)(C)NC(=O)C1c2ccccc2Oc2ccccc21` belongs “inactive”; to `COc1ccc(C2OC(=O)CC2C(=O)NC(C)C)cc1` (stereo not given), 15.8 µM (active).
Regarding `COc1ccc(C2/C(=C(/O)c3ccc(OC(C)C)cc3)C(=O)C(=O)N2CCCN2CCOCC2)cc1` (stereo not given), the Potency was 25.1 µM (active).
Turning to `O=Cc1cn(Cc2ccccc2)nc1-c1cccnc1`, the Potency result was “inactive”.
Same read-out and setting: to `O=C(NCCNc1ccc([N+](=O)[O-])cc1)c1cccc2c(Br)cccc12` belongs “inactive”; to `CC(=O)C1C(c2ccc(Cl)cc2)NC(=O)NC1(O)C(F)(F)F` (stereo not given), “inactive”.
Consider `Cc1nn(-c2ccccc2)c2c1C(c1ccc(F)cc1)C(C#N)=C(N)O2` (stereo not given), for which the Potency was 3.55 µM (active).
On the same count and under the same terms, to `COc1cc(OC)cc(C(=O)NCCSCc2ccco2)c1` belongs “inactive”; to `Cc1cccc(C)c1NC(=O)C1(N(C(=O)c2ccccn2)c2ccc(O)cc2)CCCCC1`, “inactive”; to `CCOC(=O)c1sc(/N=C/C2=C(O)CC(C)(C)CC2=O)c(C(=O)OCC)c1C`, 11.2 µM (active).
Turning to `CSc1ncccc1C(=O)Nc1nc2ccc(F)cc2s1`, the Potency entry is “inactive”.
On the same count and under the same terms, the result for `O=C(CSc1ncccn1)NCCc1ccccc1` reads “inactive”; that for `O=C(C(=O)N1CCc2ccccc2C1)N1CCc2ccccc2C1`, “inactive”; that for `Cc1ccc(/C=N\n2c(-c3ccccc3)n[nH]c2=S)s1`, “inactive”.
The same measure, in the same setting: the result for `Cc1ccc(NC(=S)N2CCCC(c3ccccc3)=N2)cc1` reads “inactive”; that for `C(=N\N1CCN(c2ccccn2)CC1)/C1=C(N2CCOCC2)C(=C/c2ccccc2)/CC1`, 8.91 µM (active); that for `COC(=O)c1cn(C(=O)c2ccc(Cl)cc2)c2ccccc12`, “inactive”.
Take `CC(OC(=O)CNS(=O)(=O)/C=C/c1ccccc1)C(=O)Nc1ccc(S(=O)(=O)N2CCCC2)cc1` (stereo not given): the Potency was 1.26 µM (active).
Turning to `Cc1noc(/C=C/c2ccco2)c1S(=O)(=O)N1CCC(C(=O)Nc2ccc(Cl)cn2)CC1`, the Potency is 15.8 µM (active).
Still for that read-out and setting: to `CCCN(CCC)S(=O)(=O)c1ccc(C(=O)NNC(=O)c2cc(OC)c(OC)c(OC)c2)cc1` belongs “inactive”.
As to `CCN1CCN(CCCCOc2ccccc2F)CC1`, the Potency result was “inactive”.
Same read-out and setting: the result for `CCC(=O)Nc1ccc(Nc2nc(Cl)nc(Nc3ccc(NC(=O)CC)cc3)n2)cc1` reads “inactive”; that for `COc1ccc(/C=N/NC(=O)c2ccccc2)cc1OS(=O)(=O)c1ccccc1`, 14.1 µM (active).
On the same count and under the same terms, the result for `Cc1c(CN2CCCC(C(=O)c3cccc(Cl)c3)C2)c(=O)n(-c2ccccc2)n1C` (stereo not given) reads “inactive”; that for `CCOC(=O)C1(Cc2ccccc2C(F)(F)F)CCN(C(=O)c2cc(C)n(C)n2)CC1`, “inactive”.
On the same count and under the same terms, the result for `COC(=O)C1=C(C)N(c2ccc(Br)cc2)C(=O)/C1=C\c1ccco1` reads “inactive”.
As to `O=C(CNCc1ccc(Cl)cc1)Nc1cccc(C(=O)O)c1`, the Potency result is “inactive”.
The same measure, in the same setting: to `Cc1cccc(NC(=O)CSc2nc3c(c(=O)[nH]2)CCCC3)c1C` belongs “inactive”; to `COc1ccccc1Oc1nc(-c2cccnc2)nc2ccccc12`, 20 µM (active); to `CCC(C)[C@@H](N)C(=O)O` (stereo not given in full), “inactive”.
Same read-out and setting: the result for `CCN(CC)CCNC(=O)c1ccc(NC(=O)c2c(F)cccc2Cl)cc1` reads “inactive”; that for `CN=C1C=C/C(=N/N=c2\ccn(O)cc2C)C=C1C`, “inactive”; that for `CC1Cc2ccccc2N1C1=CC(=O)CC(C)(C)C1` (stereo not given), “inactive”.
Turning to `COc1ccc2nccc(C(=O)O)c2c1`, the activity, negative = inhibition is 9.43% [at 20.9 µM].
`COc1cc(OC)cc(-c2nnc(SCC(=O)Nc3ccc(C(=O)O)cc3)s2)c1`: the Potency entry was “inactive”.
The same measure, in the same setting: the result for `OC[C@H]1O[C@@H](n2cnc3c(NC4CCCC4)ncnc32)[C@H](O)[C@H]1O` reads “inactive”.
With `O=C(Nc1ccnc(-c2ccncc2)n1)c1cccs1`, the Potency entry is “inactive”.
Turning to `CC1CCCN(CCOCCOc2ccccc2-c2ccccc2)C1` (stereo not given), the Potency entry was “inactive”.
On the same count and under the same terms, the result for `COc1ccc(S(=O)(=O)N2CCC(C(=O)OCC(=O)c3ccccc3)CC2)cc1[N+](=O)[O-]` reads “inactive”.
Still for that read-out and setting: the result for `Cc1noc(C)c1/C=N/Nc1ccc2ccccc2n1` reads “inactive”.
Same read-out and setting: to `COc1ccc(C(CC(=O)Nc2ccc(C)cc2)NC(=O)C(F)(F)F)cc1` (stereo not given) belongs “inactive”.
Take `CCSc1nc(C)c(CCOc2cccc(C)c2)c(=O)[nH]1`: the Potency entry was “inactive”.
Still for that read-out and setting: to `COCCn1c(C)cc(C2=NNC(=Nc3ccc(F)cc3)SC2)c1C` belongs 10 µM (active); to `O=[N+]([O-])c1ccc(NCCCN2CCOCC2)c(Cl)c1`, “inactive”.
For the compound `COc1cc(-c2nnn(CC(=O)NCc3ccccc3)n2)cc(OC)c1OC`, the Potency entry is “inactive”.
For `CCN(CC)c1ccc2c(Nc3ccccc3)c(C=O)c(=O)oc2c1`, the Potency is 1.58 µM (active).
Same read-out and setting: the result for `CCCC(=O)Nc1nnc(-c2ccccc2)o1` reads “inactive”.
As for `CN1C=CC=C/C1=C1\SC(=S)N(Cc2ccccc2)C1=O`, the Potency is 12.6 µM (active).
For `COCCN1C(=O)N[C@@H](CCc2ccccc2)[C@H](C(C)=O)[C@H]1C`, the activity, negative = inhibition was 3.4% [at 13.5 µM].
Take `C=CC1=C2C=C(C3CC3)N(C(CO)CO)C=C2C(=O)C(C)(OC(=O)c2ccco2)C1=O` (stereo not given): the activity, negative = inhibition was -4.41% [at 13.5 µM].
For `O=C(CSc1nnc(-c2ccncc2)n1-c1ccc(Cl)cc1)Nc1ccc(C(=O)O)cc1`, the Potency result is “inactive”.
Same read-out and setting: the result for `O=C(c1ccc(F)cc1)n1c(=S)nc2ccccn21` reads 25.1 µM (active).
The same measure, in the same setting: the result for `Cc1noc(C)c1S(=O)(=O)Nc1ccc(C(=O)N2CCN(c3ccc(F)cc3)CC2)cc1` reads “inactive”.
As for `COCCCNC(=S)NNC(=O)C(O)(c1ccccc1)c1ccccc1`, the Potency result is “inactive”.
Take `CSCCC(NC(=O)c1ccco1)C(=O)OCC(=O)Nc1ncc(Cl)c(C)c1Cl` (stereo not given): the Potency was 22.4 µM (active).
Still for that read-out and setting: to `CCOc1ccc2nc(NC(=O)CSc3nc4c(c(=O)n(C)c(=O)n4C)n3CC)sc2c1` belongs “inactive”.
`CCOC(=O)c1c(NC(C)=O)sc2c(O)c(Br)ccc12`: the Potency result is “inactive”.
Turning to `O=C(C1CCN(C2CCN(Cc3cccc4c3OCO4)CC2)CC1)N1CCOCC1`, the Potency result is “inactive”.
For `CCOc1ccc(-n2cnc3c(=O)[nH]c(N)nc32)cc1`, the Potency entry was “inactive”.
Still for that read-out and setting: to `Cc1ccc(S(=O)(=O)NC(=O)Nc2nc(-c3ccc(F)c(F)c3)cs2)cc1` belongs “inactive”.
On the same count and under the same terms, to `CCCCn1nc(C(=O)Nc2ccc(S(=O)(=O)Nc3ncccn3)cc2)c2ccccc2c1=O` belongs “inactive”.
On the same count and under the same terms, the result for `Cc1ccc(CN2CCN(Cc3cn(C)nc3-c3ccccc3)CC2CCO)o1` (stereo not given) reads “inactive”; that for `CCC(C)NC(=O)Cn1nc(C(F)(F)F)c2c1CCC2` (stereo not given), “inactive”.
Turning to `O=C(COC(=O)CCc1nc2ccccc2c(=O)[nH]1)Nc1ccc(N2CCOCC2)cc1`, the Potency entry was “inactive”.
Still for that read-out and setting: to `CCOC(=O)N1CCN(C(=O)Cn2cnc3ccccc3c2=O)CC1` belongs “inactive”; to `CC(=O)N1CCc2cc(S(=O)(=O)Nc3ccccc3N3CCN(C)CC3)ccc21`, “inactive”.
On to `COC(=O)c1cc(NC(=O)c2cccnc2)ccc1N1CCOCC1`, for which the Potency entry is “inactive”.
With `COc1cc(OC)cc(C(=O)NC(=S)N2CCN(c3ccc(C(F)(F)F)cc3[N+](=O)[O-])CC2)c1`, the Potency result is “inactive”.
The same measure, in the same setting: the result for `COc1cccc(CC2(CO)CCCN(CC3=Cc4cc(OC)ccc4OC3)C2)c1` (stereo not given) reads “inactive”; that for `CCCOC(=O)c1[nH]c2c(c1C)C(=O)CC(c1cc(OC)c(OC)c(OC)c1)C2` (stereo not given), 0.355 µM (active); that for `NC1=NC2(CCCCC2)N(c2ccc(F)cc2F)C(N)=N1`, “inactive”.
On the same count and under the same terms, the result for `COCCCNC(=O)C1CCC(CNS(=O)(=O)c2ccc(OC)cc2)CC1` (stereo not given) reads “inactive”; that for `C=CCN(CC=C)CCOc1ccccc1[N+](=O)[O-]`, “inactive”.
Regarding `O=C(NC1CCC(O)CC1)c1ccc(S(=O)(=O)NCc2ccco2)cc1` (stereo not given), the Potency result is “inactive”.
On the same count and under the same terms, the result for `CC1=C(C)C(=O)OC(C(C)C2CCC3C4CC=C5CC(OC6OC(COC7OC(CO)C(O)C(O)C7O)C(O)C(O)C6O)CC(O)C5(C)C4CCC23C)C1` (stereo not given) reads “inactive”; that for `O=C(CSc1nncs1)NC1CCCc2ccccc21` (stereo not given), “inactive”.
In the case of `O=C(CCc1ccccc1)NCCc1cccs1`, the Potency result is “inactive”.
Consider `CC(C)(C)NC(=O)NC(=O)COC(=O)Cc1c(F)cccc1Cl`, for which the Potency result is “inactive”.
The same measure, in the same setting: the result for `CN(c1ccccc1)S(=O)(=O)c1ccc(Cl)c(C(=O)OCC(=O)N2CCOCC2)c1` reads “inactive”; that for `CC(=O)n1cc([C@@H]2C=C(C(=O)N3CCN(Cc4ccc5c(c4)OCO5)CC3)O[C@H](OCc3ccc(CO)cc3)C2)c2ccccc21`, 25.1 µM (active); that for `O=[N+]([O-])c1c(NCCO)cc(Sc2nc3ccccc3s2)c2nonc12`, 8.91 µM (active).
Same read-out and setting: to `O=[N+]([O-])c1cc(Br)c(O)c(/C=N/Nc2nc3ccccc3s2)c1` belongs “inactive”; to `CCN(CC)S(=O)(=O)c1ccc(N2CCCC2)c(NS(=O)(=O)c2cccs2)c1`, 0.282 µM (active); to `CC(C)(C)CN1CCNC(=O)C1CC(=O)NC1Cc2ccccc2C1` (stereo not given), “inactive”.
Regarding `O=C(CN1C(=O)NC2(CCCCCC2)C1=O)NCc1cccs1`, the Potency entry is “inactive”.
On the same count and under the same terms, to `COC(=O)Nc1c(C)n(C)n(-c2ccccc2)c1=O` belongs “inactive”.
